Experimental data published in PubChem BioAssay (NCI).
Compounds without any hit were thinned out: in the full panel of roughly 83,000, 20% have a hit.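 Negative percent growth values reflect cell death: -40 means 40% of the cells present at the start died, and -100 means all died.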 A number with no mark means an inactive call. Activity calls are given as the source filed them.

These compounds were tested on M14 melanoma (assay: NCI-60 one-dose screen, 48 h (100 = growth as untreated, 0 = no growth, -100 = all killed)). Conditions: 10 µM.
Experimental: Growth inhibition of the M14 human tumor cell line is measured as a screen for anti-cancer activity. Cells are grown in 96 well plates and exposed to the test compound for 48 hours. Compounds are tested at a single concentration, which is 10^-5 M for most compounds. The reported endpoint is percent growth (GI% or GIPRCNT), where numbers from 0 - 100% represent growth inhibition, and numbers from -100% - 0 represent cell death. For example, a value of 40 represents 60% growth inhibition. A value of 0 means no net growth occurred over the course of the experiment. A value of -40 indicates 40% of cells at the beginning of the experiment died by the end of the experiment. A value of -100 means all cells are dead at the end of the experiment.
NCI-60 Human Tumor Cell Lines Screen was performed using the standard one-dose NCI protocol, which is described in more detail at https://dtp.cancer.gov/discovery_development/nci-60/default.htm.
Compounds with GIPRCNT values below 10 were considered active. Activity score was based on GIPRCNT using the following formula: […]
Score is 0 for GIPRCNT values of 100 or above, 50 for GIPRCNT values of 0, and 100 for GIPRCNT values of -100.

| Compound | growth |
| --- | --- |
| Cn1cc(-c2cc(N)n3nc(-c4cn(C)c5ccccc45)cc3n2)c2cc(F)ccc21 | -83.6% (active) |
| COc1ccc(C(=O)COc2ccc(NC(=O)Nc3ccc(Cl)c(C(F)(F)F)c3)cc2)cc1 | 19% |
| COc1cc(C2CC(c3ccc(Oc4ccc(Cl)cc4)cc3)=NN2c2nc(-c3ccc(Cl)cc3)c(C#N)c(N3CCOCC3)n2)cc(OC)c1OC (stereo not given) | 99% |
| COc1ccc(-n2c(SCC(=O)NNS(=O)(=O)c3ccccc3)nc3ccc(Cl)cc3c2=O)cc1 | 104% |
| Cc1ccc2sc3c(c2c1)Oc1nc[nH]c(=O)c1C3c1cccc(F)c1 (stereo not given) | 99.4% |
| Cc1ccc(S(=O)(=O)N2CCN(S(=O)(=O)c3oc(-c4ccccc4)nc3C#N)CC2)cc1 | 84.8% |
| C#C[C@]1(O)CC[C@H]2[C@@H]3CC=C4c5sc(Nc6ccc(N(C)C)cc6)nc5CC[C@]4(C)[C@H]3CC[C@@]21C | -12.3% (active) |
| O=C(CN1CCN(c2ncnc3c2cnn3-c2ccccc2)CC1)Nc1ccc(Br)cc1 | 59.3% |
| COc1cc(-c2nc3ccc(C)cc3[nH]2)ccc1OCc1nnc(-c2ccccc2Br)o1 | 71.2% |
| CCOC(=O)C1=C(N)N(c2ccc(C)cc2)C2=C(C(=O)CC(C)(C)C2)C1c1ccccc1Br (stereo not given) | 83% |
| O=C(Nc1ccc(OCC(=O)c2ccc(Cl)cc2)cc1)Nc1ccc(Cl)c(C(F)(F)F)c1 | 33.9% |
| CC1(C)CC(=O)C2=C(C1)N(Cc1ccc(C(=O)O)cc1)C1=C(C(=O)CC(C)(C)C1)C2c1ccc(Cl)cc1 | 101% |
| O=C1NC2C=CC=CC2/C1=C1/SC(=S)N(C2CC(=O)N(c3ccc(Br)cc3)C2=O)C1=O (stereo not given) | 103% |
| Fc1ccc(-c2csc(Nc3cccc(Nc4nc(-c5ccc(F)cc5)cs4)c3)n2)cc1 | 66.8% |
| Cc1ccc(-c2nc(C#N)c(S(=O)(=O)N3CCN(S(C)(=O)=O)CC3)o2)cc1 | 22.6% |
| O=C(c1ccccc1)c1ccc2nc(-c3ccccc3Br)[nH]c2c1 | -70.1% (active) |
| Cc1cc(N=C2NC(=O)/C(=C/c3cc(C(C)(C)C)c(O)c(C(C)(C)C)c3)S2)n[nH]1 | 24.7% |
| O=C(Nc1ccc(Oc2ncnc3scc(Nc4n[nH]c(=S)s4)c23)cc1)C1(C(=O)Nc2cccc(C(F)(F)F)c2)CC1 | 103% |
| COc1ccc(C2c3sc4ccc(C)cc4c3Oc3nc[nH]c(=O)c32)cc1 (stereo not given) | 73.2% |
| O=C(c1ccc(Cl)cc1)C(c1c[nH]c2ccccc12)c1c[nH]c2ccccc12 | -71% (active) |

| Compound | growth |
| --- | --- |
| O=[N+]([O-])c1cccc(-c2nnc3c(/C=C/c4ccccc4O)nc4ccccc4n23)c1 | 29.8% |
| Cc1ccc(COc2ccc(NC(=O)Nc3ccc(Cl)c(C(F)(F)F)c3)cc2)cc1 | 93.4% |
| COc1ccc(C2OC[C@@]3(C)C4CC[C@]5(C)C(CC=C6C7CC(C)(C)CC[C@]7(C(=O)O)CC[C@]65C)[C@@]4(C)C[C@@H](O)[C@@H]3O2)cc1 (stereo not given in full) | 96.8% |
| Fc1ccc(/C=C/c2nc3ccccc3n3c(-c4ccc(Cl)cc4)nnc23)cc1 | 63.8% |
| C#C[C@]1(O)CC[C@H]2[C@@H]3CC=C4c5sc(Nc6ccc(C(F)(F)F)cn6)nc5CC[C@]4(C)[C@H]3CC[C@@]21C | -21.4% (active) |
| O=C(CSc1nc2ccccc2c(=O)n1-c1ccc(Cl)cc1)Nc1ccc(-c2nc3ccccc3[nH]2)cc1 | -36.6% (active) |
| COc1cc2oc(-c3cccc(C(=O)Nc4ccc(Cl)cc4)c3)cc(=O)c2c(OCCN)c1OC | -89.7% (active) |
| CC(C)(C)c1cc(/C=C2\S/C(=N/c3ncn[nH]3)NC2=O)cc(C(C)(C)C)c1O | 17.9% |
| O=C(CC(=O)Nc1ccc(Oc2ncnc3scc(Nc4n[nH]c(=S)s4)c23)cc1)Nc1ccc(Br)cc1 | 98.1% |
| C#CCOc1cc(N(CC)CC)ccc1C(C(=O)NC(C)(C)C)N(C(=O)C1CCc2cc(F)ccc2O1)c1ccc(F)cc1F (stereo not given) | 43.3% |
| O=C1S/C(=C\c2ccc([N+](=O)[O-])cc2)C(=O)N1CCN1CCCCC1 | 98.6% |
| Cn1cc(-c2nc(N)nnc2-c2c[nH]c3ccccc23)c2cc(Br)cnc21 | 8.68% (active) |
| COc1ccc(Cc2nn(CC(=O)N/N=C/c3ccc([N+](=O)[O-])cc3)c(=O)c3c(C)noc23)cc1 | 70.1% |
| COc1ccc2[nH]cc(-c3nc(N)nnc3-c3cn(C)c4ncc(Br)cc34)c2c1 | 6.91% (active) |
| COc1ccc(NCc2cn(-c3ccc(C(=O)O)cc3)nc2-c2ccc(F)cc2)cc1C(F)(F)F | 51.5% |
| CC1[C@H]2[C@H](C[C@H]3[C@@H]4CC=C5c6sc(Nc7cccc(Cl)n7)nc6CC[C@]5(C)[C@H]4CC[C@@]32C)O[C@]12CC[C@@H](C)CO2 (stereo not given in full) | 77.4% |
| CC1(C)CC[C@]2(C(=O)O)CC[C@]3(C)C(=CCC4[C@@]5(C)C[C@@H](O)[C@@H]6OC(c7cccc(F)c7)OC[C@@]6(C)C5CC[C@]43C)C2C1 (stereo not given in full) | 46% |
| COc1cc(C2CC(c3ccccc3)=Nc3c(N)nc(N)nc3N2)ccc1Oc1nc(NCCO)nc(N2CCOCC2)n1 (stereo not given) | 104% |
| O=C1NC(=S)S/C1=C\c1cn(-c2ccccc2)nc1-c1ccc([N+](=O)[O-])cc1 | 20.5% |
| CCn1c(SCC(=O)Nc2ccc(-c3nc4ccccc4[nH]3)cc2)nc2ccccc2c1=O | -87.9% (active) |
